Test results from PubChem BioAssay (Tox21).
Several values for one entry are separate records, joined by “and”; a condition that tells them apart may be missing. Identical values can stand only once. Records with an inconclusive call do not appear. Activity calls are given as the source filed them. Unless noted, the call rests on the fitted dose curve; in most records, active means well fitted curve in the direction sought with a large enough effect in the repeat runs; inconclusive means weak or mixed curves; inactive means no such curve, though single readings can be large; an effect the other way counts as inactive or inconclusive.

Key:
[1] = qHTS assay to identify small molecule antagonists of the estrogen related receptor (ERR) signaling pathway from Tox21 library - cell viability counter screen (AID 1224834); further: nearly all actives have a fitted effect of over 30% in size; further: potency means the concentration at half of the fitted maximal effect
How it was run: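 Counter screen run in ERR cells (2,000 cells/well): cells pre-incubated 6 h, then treated with compounds for 17.5 h at 37 C. Fluorescence was read 30 min after CellTiter-Fluor addition.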

[2] = biological target: Luciferin 4-monooxygenase (Photinus pyralis) (UniProt P08659); assay: qHTS assay to identify small molecule inhibitors of firefly luciferase (AID 1224835); further: nearly all actives have a fitted effect of over 25% in size; further: potency means the concentration at half of the fitted maximal effect
Chain of Luciferin 4-monooxygenase (Photinus pyralis) (P08659 whole entry, looked up): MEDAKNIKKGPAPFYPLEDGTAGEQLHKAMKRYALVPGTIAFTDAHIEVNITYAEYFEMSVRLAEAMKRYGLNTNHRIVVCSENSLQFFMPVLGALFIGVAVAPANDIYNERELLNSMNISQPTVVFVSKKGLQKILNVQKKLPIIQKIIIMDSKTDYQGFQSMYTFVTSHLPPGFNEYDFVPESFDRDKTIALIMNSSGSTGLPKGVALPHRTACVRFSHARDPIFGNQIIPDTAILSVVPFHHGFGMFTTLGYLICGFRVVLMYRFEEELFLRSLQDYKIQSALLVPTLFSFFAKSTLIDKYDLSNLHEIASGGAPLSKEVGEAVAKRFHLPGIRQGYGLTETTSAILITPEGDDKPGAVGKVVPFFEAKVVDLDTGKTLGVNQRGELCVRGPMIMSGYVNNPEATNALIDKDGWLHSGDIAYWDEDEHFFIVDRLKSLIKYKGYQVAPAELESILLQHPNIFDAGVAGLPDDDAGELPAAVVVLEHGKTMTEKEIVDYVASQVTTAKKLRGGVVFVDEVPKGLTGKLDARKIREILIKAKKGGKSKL
How it was run: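 Inhibition of purified Photinus luciferase is measured by luminescence. Substrate levels (D-luciferin, ATP) sit at their KM values. Each compound is tested in a concentration series.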

[3] = qHTS assay to identify small molecule agonists of the constitutive androstane receptor (CAR) signaling pathway - cell viability counter screen (AID 1224836); further: nearly all actives have a fitted effect of over 45% in size
How it was run: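 Double-stable HepG2 hepatoma cells (hCAR plus CYP2B6-2.2kb) are treated for 23 h at 37 C with test compounds in 15-point concentration series. PK11195 at 0.75 uM final is co-added. Cell viability is quantified by CellTiter-Fluor.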

[4] = qHTS assay to identify small molecule antagonists of the constitutive androstane receptor (CAR) signaling pathway - cell viability counter screen (AID 1224837); further: nearly all actives have a fitted effect of over 45% in size
How it was run: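 CITCO at 50 nM final was added alongside compounds (15 concentrations) to double-stable hCAR/CYP2B6-2.2kb HepG2 cells. Following 23 hr at 37 C, cell viability was quantified by CellTiter-Fluor fluorescence intensity.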

[5] = biological target: Nuclear receptor subfamily 1 group I member 3 (Homo sapiens) (UniProt Q14994); assay: qHTS assay to identify small molecule antagonists of the constitutive androstane receptor (CAR) signaling pathway (AID 1224838); further: nearly all actives have a fitted effect of over 40% in size
Chain of Nuclear receptor subfamily 1 group I member 3 (Homo sapiens) (Q14994 whole entry, looked up): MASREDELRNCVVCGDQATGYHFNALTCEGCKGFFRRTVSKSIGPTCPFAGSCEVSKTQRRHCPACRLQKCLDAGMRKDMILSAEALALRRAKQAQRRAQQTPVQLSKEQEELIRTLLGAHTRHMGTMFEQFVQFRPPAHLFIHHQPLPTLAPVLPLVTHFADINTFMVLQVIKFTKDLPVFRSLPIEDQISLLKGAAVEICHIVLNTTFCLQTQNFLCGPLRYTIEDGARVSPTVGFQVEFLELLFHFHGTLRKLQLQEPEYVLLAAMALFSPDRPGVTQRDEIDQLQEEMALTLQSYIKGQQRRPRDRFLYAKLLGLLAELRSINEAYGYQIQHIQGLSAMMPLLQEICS
How it was run: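 Inhibition of CITCO-driven (50 nM final) CYP2B6 reporter expression is measured in HepG2 cells stably carrying hCAR. Fifteen compound concentrations are applied for 24 h at 37 C, followed by luciferase luminescence.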

[6] = biological target: Nuclear receptor subfamily 1 group I member 3 (Homo sapiens) (UniProt Q14994); assay: qHTS assay to identify small molecule agonists of the constitutive androstane receptor (CAR) signaling pathway (AID 1224839); further: nearly all actives have a fitted effect of over 15% in size
How it was run: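 Readout: firefly luciferase luminescence via ONE-Glo. System: HepG2 double-stable for hCAR and CYP2B6-2.2kb. Conditions: 15-point compound titration, PK11195 at 0.75 uM final, 24 h incubation.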

[7] = qHTS assay to identify small molecule antagonists of the estrogen related receptor signaling pathway with the pleiotropic PPARgamma coactivator (PGC) from Tox21 10K library - cell viability counter screen (AID 1224840; active means well fitted cell-killing curve with a large enough effect in the repeat runs, not every such curve was filed as active; further: nearly all actives have a fitted effect of over 40% in size; further: potency means the concentration at half of the fitted maximal effect)
How it was run: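 Readout: fluorescence intensity from CellTiter-Fluor after 30 min at 37 C/5% CO2. Preceded by 17.5 h treatment of PGC/ERR cells with DMSO-dissolved compounds, added 6 h post-seeding.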

[8] = qHTS assay to identify small molecule antagonists of the estrogen related receptor signaling pathway with the pleiotropic PPARgamma coactivator (PGC) from Tox21 10K library (AID 1224841; call rule not given here; further: actives are mostly falling curves and most rising ones were filed inactive; nearly all actives have a fitted effect of over 50% in size)
How it was run: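 One-Glo luminescence, measured after half an hour at room temperature, quantified reporter output of PGC/ERR cells. These had been plated at 2,000 per well, incubated 6 h, dosed with compounds in DMSO, then kept 18 h at 37 C.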

[9] = qHTS assay to identify small molecule agonists of the estrogen related receptor signaling pathway with the pleiotropic PPARgamma coactivator (PGC) from Tox21 10K library (AID 1224842); further: nearly all actives have a fitted effect of over 15% in size
How it was run: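 Luminescence from One-Glo (30 min, room temperature) measured after PGC/ERR cells had 18 h at 37 C with pinned compound (23 nL in DMSO). Cells had been seeded at 2,000 per well and pre-incubated 6 h.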

[10] = qHTS assay to identify small molecule agonists of H2AX (AID 1224845; active means well fitted activation curve with a large enough effect in the signal ratio in the repeat runs, not every such curve was filed as active; the % refers to the signal ratio)
How it was run: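 Phospho-H2AX Ser139 measured by HTRF (ex 320 nm; em 665 and 620 nm) after 24 hr antibody incubation. Compounds, 15 concentrations, 0.76% DMSO, were applied to CHO-K1 cells for 3hr at 37C before lysis.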

[11] = qHTS assay to identify small molecule agonists of H2AX - cell viability counter screen (AID 1224847; calls by dose curve; further: nearly all actives have a fitted effect of over 30% in size; further: potency means the concentration at half of the fitted maximal effect)
How it was run: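 For this counter screen, overnight-attached CHO-K1 cells received test compounds (15 concentrations, 0.76% DMSO final); 3 hr later at 37C, CellTiter-Glo reagent was added and luminescence recorded after 30 min at room temperature.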

[12] = qHTS assay to identify small molecule antagonists of the estrogen related receptor (ERR) signaling pathway from Tox21 library (AID 1224848); further: nearly all actives have a fitted effect of over 50% in size; further: potency means the concentration at half of the fitted maximal effect
How it was run: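 Luciferase luminescence (ONE-Glo, 30 min room temperature) was the read-out. Cells of the NTP-supplied ERR line, 2,000 per well, were given 6 h at 37 C before compound addition in DMSO and 18 h exposure at 37 C.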

[13] = qHTS assay to identify small molecule agonists of the estrogen related receptor (ERR) signaling pathway from Tox21 library (AID 1224849; calls by dose curve; further: nearly all actives have a fitted effect of over 15% in size); details: ERR reporter cell line, ONE-Glo luciferase, 18 h
How it was run: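 Luciferase activity in ERR pathway reporter cells served as the agonist readout; exposure lasted 18 h at 37 C, with ONE-Glo detection after 30 min at room temperature.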

[14] = qHTS RealTime-Glo MT Cell Viability Assay in HepG2 cells - 24 hour (AID 1224867); further: nearly all actives have a fitted effect of over 50% in size; further: potency means the concentration at half of the fitted maximal effect
How it was run: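 Tox21 10K library screened in qHTS format on HepG2 cells carrying RealTime-Glo reagents. Compounds were added after a 5 h preincubation, and the luminescent signal from continuous culture was measured repeatedly during 40 h treatment.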

[15] = qHTS RealTime-Glo MT Cell Viability Assay in HEK293 cells - 32 hour (AID 1224868); further: nearly all actives have a fitted effect of over 50% in size; further: potency means the concentration at half of the fitted maximal effect
How it was run: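 Luminescence generated by NanoLuc from substrate produced by living HEK293 cells served as the viability signal. Each value reflects the reading at its stated time point during continuous 40 h compound exposure at 37 C.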

[16] = A CellTox Green Cytotoxicity Assay to monitor cytotoxicity in HEK293 cells - 0 hour (AID 1224869); further: nearly all actives have a fitted effect of over 50% in size
How it was run: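 Real-time, in one plate: 600 HEK293 cells/well with dead-cell DNA dye, pinned compound after 5 h, 37 C incubation over 40 h; viable cells give no appreciable fluorescence.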

[17] = qHTS RealTime-Glo MT Cell Viability Assay in HepG2 cells - 40 hour (AID 1224870); further: nearly all actives have a fitted effect of over 50% in size; further: potency means the concentration at half of the fitted maximal effect
How it was run: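 Real-time viability: cells seeded at 600 per well together with NanoLuc and cell-permeant prosubstrate, compounds added after 5 h incubation. Luminescence tracked at 0, 8, 16, 24, 32 and 40 h of exposure.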

[18] = biological target: Thyrotropin receptor (Homo sapiens) (UniProt P16473); assay: qHTS assay to identify small molecule agonists of the thyroid stimulating hormone receptor (TSHR) signaling pathway (AID 1224843; calls by dose curve; further: nearly all actives have a fitted effect of over 45% in size; further: potency means the concentration at half of the fitted maximal effect)
Chain of Thyrotropin receptor (Homo sapiens) (P16473 whole entry, looked up): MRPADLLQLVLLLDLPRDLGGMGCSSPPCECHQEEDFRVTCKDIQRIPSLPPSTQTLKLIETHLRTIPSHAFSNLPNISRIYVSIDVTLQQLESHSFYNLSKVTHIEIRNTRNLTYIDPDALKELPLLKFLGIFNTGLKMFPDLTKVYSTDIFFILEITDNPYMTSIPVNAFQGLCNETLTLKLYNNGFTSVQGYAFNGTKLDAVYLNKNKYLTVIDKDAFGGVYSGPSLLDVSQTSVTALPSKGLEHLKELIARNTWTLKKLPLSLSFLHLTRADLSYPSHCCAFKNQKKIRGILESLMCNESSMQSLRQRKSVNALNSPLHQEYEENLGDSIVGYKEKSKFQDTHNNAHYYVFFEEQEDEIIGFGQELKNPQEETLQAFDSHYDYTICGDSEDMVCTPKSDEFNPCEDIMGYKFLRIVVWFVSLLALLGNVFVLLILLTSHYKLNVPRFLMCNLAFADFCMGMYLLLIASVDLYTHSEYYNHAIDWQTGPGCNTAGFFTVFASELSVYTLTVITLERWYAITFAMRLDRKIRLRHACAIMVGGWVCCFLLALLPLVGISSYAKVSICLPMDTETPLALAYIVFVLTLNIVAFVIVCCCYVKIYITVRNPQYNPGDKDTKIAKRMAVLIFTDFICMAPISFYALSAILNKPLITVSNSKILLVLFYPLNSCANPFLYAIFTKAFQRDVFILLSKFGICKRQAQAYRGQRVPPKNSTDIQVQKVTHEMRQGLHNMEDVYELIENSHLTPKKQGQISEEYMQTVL
How it was run: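 Agonist activity read as cAMP rise via d2/cryptate HTRF competition, 1 h room-temperature detection, in HEK293 cells expressing TSHR. Fifteen-point titrations, each run in triplicate, with a 30 min room-temperature incubation beforehand.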

[19] = qHTS assay to identify small molecule agonists of the hypoxia (HIF-1) signaling pathway - cell viability counter screen (AID 1224844; calls by dose curve; further: nearly all actives have a fitted effect of over 50% in size; further: potency means the concentration at half of the fitted maximal effect)
How it was run: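 In this counter screen, HRE-bla ME-180 cell viability after 17 hrs of compound exposure at 37C was read by CellTiter-Glo luminescence, multiplexed with the beta-lactamase reporter measurement.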

[20] = qHTS assay to identify small molecule agonists of the hypoxia (HIF-1) signaling pathway (AID 1224846; active means well fitted activation curve with a large enough effect in the signal ratio in the repeat runs, not every such curve was filed as active; the % refers to the signal ratio)
How it was run: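 ME-180 HRE-bla reporter cells; compounds in DMSO, 17 h at 37C; read-out beta-lactamase via CCF4-AM FRET.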
On the % scale 0 is the no-effect control and ±100 the full control effect.

COc1ccc2c(c1)c(CC(=O)OC/C=C(\C)CC/C=C(\C)CCC=C(C)C)c(C)n2C(=O)c1ccc(Cl)cc1
inactive: Potency [1] | Potency [2] | Potency [3] | Potency [4] | Potency [5] | Potency [6] | Potency [7] | Potency [8] | Potency [9] | Potency [10] | Potency [11] | Potency [12] | activity change, positive = activation ([13]; at 42.5 µM (top of the series)) -0.248% | Potency [14] | Potency [15] | Potency [16] | Potency [17]

CCN1C(=O)c2ccccc2C1Nc1ccc(OCCN2CCCCC2)cc1 (stereo not given)
active: Potency [15] 5.35 µM
inactive: Potency [1] | Potency [2] | Potency [3] | Potency [4] | Potency [5] | Potency [6] | Potency [7] | Potency [18] | Potency [19] | Potency [20] | Potency [11] | Potency [14] | Potency [16] | Potency [17]

CCCNCCC
inactive: Potency [1] | Potency [2] | Potency [3] | Potency [4] | Potency [5] | Potency [6] | Potency [7] | Potency [18] | Potency [19] | Potency [10] | Potency [20] | Potency [11] | Potency [14] | Potency [15] | Potency [16] | Potency [17]

COc1ccc(NC(=O)CC(C)=O)cc1
inactive: Potency [1] | Potency [2] | Potency [3] | Potency [4] | Potency [5] | Potency [6] | Potency [7] | Potency [18] | Potency [19] | Potency [10] | Potency [20] | Potency [11] | Potency [14] | Potency [15] | Potency [16]

CC(C)(C)NSc1nc2ccccc2s1
inactive: Potency [1] | Potency [3] | Potency [4] | Potency [5] | Potency [6] | Potency [7] | Potency [18] | Potency [19] | Potency [20] | Potency [11] | Potency [14] | Potency [15] | Potency [16] | Potency [17]
active: Potency [2] 18.1 µM

CCCCOC(=O)CC
inactive: Potency [1] | Potency [2] | Potency [3] | Potency [4] | Potency [5] | Potency [6] | Potency [7] | Potency [18] | Potency [19] | Potency [10] | Potency [20] | Potency [11] | Potency [14] | Potency [15] | Potency [16] | Potency [17]

CC(=O)OCC=C(C)C
inactive: Potency [1] | Potency [2] | Potency [3] | Potency [4] | Potency [5] | Potency [6] | Potency [7] | Potency [18] | Potency [19] | Potency [10] | Potency [20] | Potency [11] | Potency [14] | Potency [15] | Potency [16]

CCCCCCC1CCCC(=O)O1 (stereo not given)
inactive: Potency [1] | Potency [2] | Potency [3] | Potency [4] | Potency [5] | Potency [6] | Potency [7] | Potency [9] | Potency [18] | Potency [19] | Potency [10] | Potency [20] | Potency [11] | Potency [12] | activity change, positive = activation ([13]; at 92.4 µM (top of the series)) 0.936% | Potency [14] | Potency [15] | Potency [16] | Potency [17]

OC[C@@H](O)[C@@H](O)CO
inactive: Potency [1] | Potency [2] | Potency [3] | Potency [4] | Potency [5] | Potency [6] | Potency [7] | Potency [9] | Potency [18] | Potency [19] | Potency [10] | Potency [20] | Potency [11] | Potency [12] | activity change, positive = activation ([13]; at 92.4 µM (top of the series)) 4.53% | Potency [14] | Potency [16] | Potency [17]

C=C(C)C(=O)OCCCCCCCCCC
inactive: Potency [1] | Potency [2] | Potency [3] | Potency [4] | Potency [5] | Potency [6] | Potency [7] | Potency [8] | Potency [9] | Potency [18] | Potency [19] | Potency [20] | Potency [11] | Potency [12] | activity change, positive = activation ([13]; at 92.4 µM (top of the series)) 2.01% | Potency [14] | Potency [15] | Potency [16] | Potency [17]

C#CC1(O)CC[C@H]2[C@@H]3CCC4=CCCC[C@@H]4[C@H]3CC[C@@]21C (stereo not given in full)
inactive: Potency [2] | Potency [3] | Potency [4] | Potency [9] | Potency [10] | activity change, positive = activation ([13]; at 42.5 µM (top of the series)) -49.7% | activity change, positive = activation ([13]; at 92.4 µM (top of the series)) -45.9% | Potency [16]
active: Potency [1] 54.5 µM | Potency [7] 33.5 µM | Potency [18] 19.3 µM | Potency [19] 21.9 µM and 15.1 µM | Potency [11] 89.8 µM | Potency [12] 61.1 µM and 26.6 µM | Potency [14] 21.3 µM | Potency [15] 17.4 µM and 19 µM | Potency [17] 49 µM and 23.9 µM

S=c1nccc[nH]1
inactive: Potency [1] | Potency [2] | Potency [3] | Potency [4] | Potency [6] | Potency [7] | Potency [8] | Potency [19] | Potency [20] | Potency [11] | Potency [12] | activity change, positive = activation ([13]; at 92.4 µM (top of the series)) -6.52% | Potency [14] | Potency [15] | Potency [16]

CCCCCCCCCCOC(=O)c1ccccc1C(=O)OCCCCCCCC
inactive: Potency [1] | Potency [2] | Potency [3] | Potency [4] | Potency [5] | Potency [6] | Potency [7] | Potency [18] | Potency [20] | Potency [11] | Potency [14] | Potency [16] | Potency [17]

Cc1c(C)c2c(c(C)c1OC(=O)c1cccnc1)CC[C@@](C)(CCC[C@H](C)CCC[C@H](C)CCCC(C)C)O2
inactive: Potency [1] | Potency [2] | Potency [3] | Potency [4] | Potency [7] | Potency [8] | Potency [18] | Potency [19] | Potency [20] | Potency [11] | Potency [12] | activity change, positive = activation ([13]; at 42.5 µM (top of the series)) 3.86% | Potency [14] | Potency [15] | Potency [16]
